Data as given in PMC5700166.

Columns and labels:
Assay in all cases: protein-binding microarray (PBM); PBM: ~300 nM protein, 6 mM HEPES pH 7.8, 80 mM KCl, 0.5 mM EDTA, 0.5 mM EGTA, 6% glycerol, 35 ng/ul poly-dIdC, 1% milk, 1 h, room temperature; Ap Aiptasia and Nv Nematostella (sea anemones) / Co Capsaspora / Aq Amphimedon (sponge) / Dm Drosophila / Hu human; RHD is the Rel homology domain; high values mean tight binding
Details in all cases: dsDNA, one strand shown
GST-Ap-NF-kB RHD = biological target: T1, GST-Ap-NF-kB RHD (Exaiptasia pallida (Aiptasia), UniProt A0A913YAJ5 2-422)
T1 sequence: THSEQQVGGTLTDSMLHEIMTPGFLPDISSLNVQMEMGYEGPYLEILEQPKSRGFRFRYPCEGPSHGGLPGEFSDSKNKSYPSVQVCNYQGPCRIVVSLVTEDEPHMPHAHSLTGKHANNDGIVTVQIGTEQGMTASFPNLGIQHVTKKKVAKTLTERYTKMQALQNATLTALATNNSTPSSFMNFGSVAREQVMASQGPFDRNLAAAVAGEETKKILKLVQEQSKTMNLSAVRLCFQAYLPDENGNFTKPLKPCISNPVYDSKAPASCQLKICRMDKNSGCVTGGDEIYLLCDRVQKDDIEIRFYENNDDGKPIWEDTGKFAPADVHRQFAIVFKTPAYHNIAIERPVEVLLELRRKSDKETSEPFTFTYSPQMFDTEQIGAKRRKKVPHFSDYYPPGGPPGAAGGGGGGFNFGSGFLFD

[1] = biological target: T2, GST-Nv-NF-kB (Cys allele) (Nematostella vectensis, UniProt E5G601 2-411)
T2 sequence: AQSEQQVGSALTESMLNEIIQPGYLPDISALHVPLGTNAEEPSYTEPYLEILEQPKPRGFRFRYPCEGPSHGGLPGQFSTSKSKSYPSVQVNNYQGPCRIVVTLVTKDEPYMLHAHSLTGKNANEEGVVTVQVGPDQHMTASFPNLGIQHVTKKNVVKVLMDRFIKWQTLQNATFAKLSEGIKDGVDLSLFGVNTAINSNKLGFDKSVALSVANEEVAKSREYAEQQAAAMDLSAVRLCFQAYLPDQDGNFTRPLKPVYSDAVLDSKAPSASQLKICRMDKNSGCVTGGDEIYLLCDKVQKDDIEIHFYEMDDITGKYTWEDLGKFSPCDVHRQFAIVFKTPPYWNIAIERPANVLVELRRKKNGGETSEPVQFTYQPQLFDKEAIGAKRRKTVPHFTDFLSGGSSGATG

GST-Co-NF-kB = biological target: T3, GST-Co-NF-kB (Capsaspora owczarzaki, UniProt F1ARL5 200-546)
T3 sequence: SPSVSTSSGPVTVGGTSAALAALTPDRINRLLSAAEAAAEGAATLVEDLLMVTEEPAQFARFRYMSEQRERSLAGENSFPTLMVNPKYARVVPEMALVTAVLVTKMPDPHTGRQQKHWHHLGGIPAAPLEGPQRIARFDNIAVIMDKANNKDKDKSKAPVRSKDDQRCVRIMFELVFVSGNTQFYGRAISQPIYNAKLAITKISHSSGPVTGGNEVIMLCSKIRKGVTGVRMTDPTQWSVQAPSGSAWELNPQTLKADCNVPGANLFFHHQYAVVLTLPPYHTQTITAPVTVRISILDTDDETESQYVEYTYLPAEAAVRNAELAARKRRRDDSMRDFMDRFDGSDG

GST-Dm-Relish = biological target: T4, GST-Dm-Relish (Drosophila melanogaster, UniProt Q94527 99-473)
T4 sequence: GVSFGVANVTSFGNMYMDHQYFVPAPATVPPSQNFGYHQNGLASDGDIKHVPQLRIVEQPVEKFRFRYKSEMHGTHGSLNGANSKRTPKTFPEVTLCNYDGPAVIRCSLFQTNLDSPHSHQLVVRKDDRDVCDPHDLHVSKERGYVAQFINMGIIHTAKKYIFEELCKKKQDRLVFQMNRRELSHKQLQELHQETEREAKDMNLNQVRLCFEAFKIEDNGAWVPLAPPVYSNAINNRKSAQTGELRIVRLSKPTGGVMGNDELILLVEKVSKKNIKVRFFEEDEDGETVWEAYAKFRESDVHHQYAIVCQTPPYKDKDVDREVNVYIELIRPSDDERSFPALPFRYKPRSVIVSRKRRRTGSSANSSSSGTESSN

GST-Aq-NF-kB = biological target: T5, GST-Aq-NF-kB (Amphimedon queenslandica, UniProt A9Y5G7 2-389)
T5 sequence: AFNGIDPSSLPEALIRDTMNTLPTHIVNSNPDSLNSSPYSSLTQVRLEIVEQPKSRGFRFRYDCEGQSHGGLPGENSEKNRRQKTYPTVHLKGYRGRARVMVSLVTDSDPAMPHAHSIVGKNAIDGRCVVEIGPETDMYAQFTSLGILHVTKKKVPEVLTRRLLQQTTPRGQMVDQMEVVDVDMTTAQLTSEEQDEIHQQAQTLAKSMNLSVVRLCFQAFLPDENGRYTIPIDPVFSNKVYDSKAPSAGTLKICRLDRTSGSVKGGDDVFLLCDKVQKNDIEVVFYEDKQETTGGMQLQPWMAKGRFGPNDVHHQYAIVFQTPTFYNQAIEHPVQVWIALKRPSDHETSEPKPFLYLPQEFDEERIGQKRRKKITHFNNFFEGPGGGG

Row | Sequence | binding signal (GST-Ap-NF-kB RHD) | binding signal [1] | binding signal (GST-Co-NF-kB) | binding signal (GST-Dm-Relish) | binding signal (GST-Aq-NF-kB)
1 | CCGATTAACATCACGGGAACCCCTGATGTTAATCGGGTCTTGATTCGCTTGACGCTGCTG | 5.04 z-score | 2.85 z-score | 1.9 z-score | 9.89 z-score | 5.86 z-score
2 | CCGATTAACATCAGGGGGAAGCATGATGTTAATCGGGTCTTGATTCGCTTGACGCTGCTG | 4.43 z-score | 5.1 z-score | 7.73 z-score | 3.21 z-score | 4.01 z-score
3 | CCGATTAACATCAGGGAAATAAATGATGTTAATCGGGTCTTGATTCGCTTGACGCTGCTG | 2.39 z-score | 4.44 z-score | 4.38 z-score | 2.1 z-score | 4.44 z-score
4 | CCGATTAACATCACGGGGGGGACTGATGTTAATCGGGTCTTGATTCGCTTGACGCTGCTG | 5.94 z-score | 4.86 z-score | 7.62 z-score | 4.51 z-score | 5.17 z-score
5 | CCGATTAACATCAGGGAATTCACTGATGTTAATCGGGTCTTGATTCGCTTGACGCTGCTG | 4.74 z-score | 5.33 z-score | 3.01 z-score | 8.25 z-score | 6.46 z-score
6 | CCGATTAACATCAAAAAACACCCTGATGTTAATCGGGTCTTGATTCGCTTGACGCTGCTG | 4.07 z-score | 4.18 z-score | 2.93 z-score | 6.06 z-score | 5.32 z-score
7 | CCGATTAACATCAGACCTCCCCCTGATGTTAATCGGGTCTTGATTCGCTTGACGCTGCTG | 6.03 z-score | 3.94 z-score | 5.48 z-score | 2.4 z-score | 4.44 z-score
8 | CCGATTAACATCAGTAATTCCCATGATGTTAATCGGGTCTTGATTCGCTTGACGCTGCTG | 4.02 z-score | 4.3 z-score | 5.42 z-score | 7.23 z-score | 4.24 z-score
9 | CCGATTAACATCACACATTTCCCTGATGTTAATCGGGTCTTGATTCGCTTGACGCTGCTG | 2.78 z-score | 4.57 z-score | 4.08 z-score | 1.1 z-score | 3.88 z-score
10 | CCGATTAACATCAATTCCCAAGGTGATGTTAATCGGGTCTTGATTCGCTTGACGCTGCTG | 1.3 z-score | 1.9 z-score | 2.02 z-score | 1.17 z-score | 1.55 z-score
11 | CCGATTAACATCACATGTTCCCCTGATGTTAATCGGGTCTTGATTCGCTTGACGCTGCTG | 4.94 z-score | 5.26 z-score | 6.79 z-score | 3.04 z-score | 4.62 z-score
12 | CCGATTAACATCATCCCCGTGTCTGATGTTAATCGGGTCTTGATTCGCTTGACGCTGCTG | 2.75 z-score | 3.34 z-score | 4.49 z-score | 2.12 z-score | 3.87 z-score
13 | CCGATTAACATCACGGGGTTGCCTGATGTTAATCGGGTCTTGATTCGCTTGACGCTGCTG | 1.46 z-score | 1.02 z-score | 1.38 z-score | 2.5 z-score | 2.2 z-score
14 | CCGATTAACATCAAGTACCCCCATGATGTTAATCGGGTCTTGATTCGCTTGACGCTGCTG | 4.72 z-score | 2.7 z-score | 4.36 z-score | 2.25 z-score | 2.6 z-score
